PTHR1 agonist = agonists of human PTHR1 parathyroid hormone receptor; Potency, µM (highest dose often 115 µM), hits mostly activators; HEK293 GP2 PTHR1 cells, GloSensor cAMP luminescence, 1 h; 410,000 tested, 0.075% active; also: nearly all actives have a fitted effect of over 55% in size
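HEK-293-derived GP2 cells expressing PTHR1 and a GloSensor cAMP reporter, 3,000/well, plated overnight, given luciferin plus IBMX (each 0.5 mM as added) for 1 h at 37 °C, then compound for 1 h at 37 °C. Luminescence was read after 15 min at room temperature.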
HEK293 tox = cytotoxicity in counter-screen for GLP-1R inverse agonists; HEK293 cAMP-luciferase reporter cells, luminescence, 24 h; Potency, µM (top dose mostly 38.3 µM), hits mostly inhibitors; 410,000 tested, 0.13% active; AID 624418;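 also: loss of luciferase light is scored as toxicity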
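Here, cytotoxicity is scored as loss of luminescence. The MLSMR collection was tested on cells seeded in medium containing 10% Nu serum, with a 24 hr compound exposure preceded by 12 hours of culture.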
GLP-1R agonist = agonists of human GLP-1 receptor | P43220 | HEK293 GLP-1R CRE-luciferase, luminescence, 4-6 h; cells express a hypersensitive GLP-1R form | Potency, µM (doses to about 45.6 µM), actives largely listed as activators | 380,000 tested, 0.007% active
Target sequence (P43220 whole entry, looked up): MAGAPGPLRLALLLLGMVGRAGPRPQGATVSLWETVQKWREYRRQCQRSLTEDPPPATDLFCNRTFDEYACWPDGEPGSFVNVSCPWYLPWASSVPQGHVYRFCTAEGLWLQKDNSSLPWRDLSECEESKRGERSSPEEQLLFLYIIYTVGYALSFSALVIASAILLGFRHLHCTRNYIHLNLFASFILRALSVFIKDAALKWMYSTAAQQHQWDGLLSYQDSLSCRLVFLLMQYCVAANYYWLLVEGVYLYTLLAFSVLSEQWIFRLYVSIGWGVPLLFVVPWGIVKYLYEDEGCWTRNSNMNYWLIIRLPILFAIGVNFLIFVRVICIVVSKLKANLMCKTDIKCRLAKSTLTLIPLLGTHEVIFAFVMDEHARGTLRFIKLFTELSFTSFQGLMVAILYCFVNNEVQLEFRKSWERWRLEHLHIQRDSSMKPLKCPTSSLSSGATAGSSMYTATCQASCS
GLP-1R inv ag = inverse agonists of human GLP-1 receptor. HEK293 GLP-1R CRE-luciferase, luminescence, 24 h; GLP-1R form is constitutively active. 410,000 tested, 1.6% active. Potency, µM (highest dose often 38.3 µM), actives largely listed as inhibitors; also: nearly all actives have a fitted effect of over 55% in size
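Using stably transfected HEK293 (constitutively active GLP-1R, cAMP-luciferase reporter), compounds were incubated 24 hr and luciferase measured by luminescence.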
A number is an active result. Hits are enriched below; roughly 1.7% of the tested compounds scored in any of these assays. Calls follow the shape of the dose curve; as a rule, active = well fitted curve in the direction sought with a large enough effect; inconclusive = small, poorly fitted or top-dose-only effect, or another doubt; inactive = no such curve, though single readings can be large; an effect the other way counts as inactive or inconclusive.

`O=C1COc2ccc(C(=O)CSc3ccccc3C(=O)O)cc2N1` gave PTHR1 agonist inactive, HEK293 tox inactive, GLP-1R agonist inactive and GLP-1R inv ag inactive.
For Clc1ccc(OC2CCN(Cc3nc(CC4CC4)no3)CC2)cc1 the results were PTHR1 agonist inactive, HEK293 tox inactive, GLP-1R agonist inactive and GLP-1R inv ag 2µM.
`CCCCCCCN1C2=NCCN2c2ccccc21` gave PTHR1 agonist inactive, HEK293 tox inconclusive, GLP-1R agonist inactive and GLP-1R inv ag 5.62µM.
O=C(c1ccc2c(c1)OCCO2)N(Cc1cccnc1)c1nc2ccc(F)cc2s1 was read as PTHR1 agonist inactive, HEK293 tox inactive and GLP-1R inv ag inactive.
`COc1ccc(-c2nc3ccccc3c(C(=O)Nc3ccc(S(=O)(=O)Nc4cc(C)on4)cc3)c2C)cc1` gave PTHR1 agonist inactive, HEK293 tox inactive, GLP-1R agonist inactive and GLP-1R inv ag 5µM.
Screening Cc1c(C(=O)N(Cc2ccc(N(C)C)cc2)CC2CCCO2)oc2ccc(Cl)cc12 (centres undefined) returned PTHR1 agonist inactive, HEK293 tox inactive and GLP-1R inv ag inactive.
Screening COCCCNc1ccn2nc(-c3cccc(OCc4ccccc4)c3)cc2n1 returned PTHR1 agonist inactive, HEK293 tox inactive, GLP-1R agonist inactive and GLP-1R inv ag inconclusive.
Cc1cc(C(=O)COC(=O)C2=COCCO2)c(C)n1-c1ccc2c(c1)OCO2 was read as PTHR1 agonist inactive, HEK293 tox inactive, GLP-1R agonist inactive and GLP-1R inv ag inconclusive.
CCCCN1CC(COCc2ccccc2)Oc2cccc(Oc3ccc(F)cc3)c2S1(=O)=O (centres undefined) was read as PTHR1 agonist inactive, HEK293 tox inactive, GLP-1R agonist inactive and GLP-1R inv ag 3.55µM.
`Cc1ccc(C(=O)NCC2(c3ccccc3)CCCC2)cc1` gave PTHR1 agonist inactive, HEK293 tox inactive, GLP-1R agonist inactive and GLP-1R inv ag 2.5µM.
`O=C(Cc1coc2ccc3ccccc3c12)NCc1ccccc1` gave PTHR1 agonist inactive, HEK293 tox inactive, GLP-1R agonist inactive and GLP-1R inv ag inconclusive.
`CCN(CC)c1ccc(S(=O)(=O)Nc2cc(Cl)ccc2Cl)cc1NC(=S)NC(=O)C1CCCC1` gave PTHR1 agonist inactive, HEK293 tox inactive, GLP-1R agonist inactive and GLP-1R inv ag 5µM.
O=[N+]([O-])c1ccc(N/N=C2\CC3CC=CC23)c([N+](=O)[O-])c1 (centres undefined) was read as PTHR1 agonist inactive, HEK293 tox inactive, GLP-1R agonist inactive and GLP-1R inv ag inactive.
Screening COC(=O)C(=Cc1ccccc1[N+](=O)[O-])C(=O)OC returned PTHR1 agonist inactive, HEK293 tox inconclusive, GLP-1R agonist inactive and GLP-1R inv ag 10µM.
`CCN(c1ccc(Cl)cc1)S(=O)(=O)c1nnc(NC(=O)C2CCCCC2)s1` gave PTHR1 agonist inactive, HEK293 tox inactive and GLP-1R inv ag inactive.
Screening CCC(Oc1ccccc1)C(=O)NC1CCCCCC1 (centres undefined) returned PTHR1 agonist inactive, HEK293 tox inactive, GLP-1R agonist inactive and GLP-1R inv ag 10µM.
Screening CC(C)c1ccccc1-n1c(SCC(=O)c2ccc3c(c2)NC(=O)CO3)nc2ccccc2c1=O returned PTHR1 agonist inactive, HEK293 tox inactive, GLP-1R agonist inactive and GLP-1R inv ag 10µM.
O=C(c1cc2c(s1)CCCC2)N1CCN(Cc2ccc3c(c2)OCO3)CC1 was read as PTHR1 agonist inactive, HEK293 tox inactive, GLP-1R agonist inactive and GLP-1R inv ag 13µM.
`CCOC(=O)C1CCN(C(=O)Cn2c(=O)oc3cc(S(=O)(=O)N4CCC(C)CC4)ccc32)CC1` gave PTHR1 agonist inactive, HEK293 tox inactive and GLP-1R inv ag inactive.
Cc1cc(C)cc(OCC(O)CN2CCN(Cc3ccc4c(c3)OCO4)CC2)c1 (centres undefined) was read as PTHR1 agonist inactive, HEK293 tox inactive, GLP-1R agonist inactive and GLP-1R inv ag 2.2µM.
Cc1ccc(-c2nnc(SCC(N)=O)nc2-c2ccc(C)cc2)cc1 was read as PTHR1 agonist inactive, HEK293 tox inactive, GLP-1R agonist inactive and GLP-1R inv ag inactive.
`CCc1ccc(NC(=O)CN2C(=O)C(c3ccc(Cl)cc3)=NC23CCCCC3)cc1` gave PTHR1 agonist inactive, HEK293 tox inactive and GLP-1R inv ag 11µM.
`O=C1CCCC/C1=N\Nc1ccc(OCc2ccccc2)cc1` gave PTHR1 agonist inactive, HEK293 tox inactive, GLP-1R agonist inactive and GLP-1R inv ag 2.82µM.
[2H]c1c([2H])c([2H])c2c([nH]c(=S)n2C2CCN(CCCC(=O)c3ccc(F)cc3)CC2)c1[2H] was read as GLP-1R agonist inactive.
For CC(C)(C)C(=O)CSc1nc2ccsc2c(=O)n1Cc1ccccc1Cl the results were PTHR1 agonist inactive, HEK293 tox inactive and GLP-1R inv ag inactive.
`CCc1nc2ccc(C(=O)N(C)CC(=O)Nc3ccc(Cl)c(C(F)(F)F)c3)cc2nc1CC` gave PTHR1 agonist inactive, HEK293 tox inconclusive, GLP-1R agonist inactive and GLP-1R inv ag 8.9µM.
`CN1CCC(N(Cc2cccs2)c2ccccc2)CC1` gave GLP-1R agonist inactive.
For CC(C)c1nn2c(=O)cc(COC(=O)c3cccs3)nc2s1 the results were PTHR1 agonist inactive, HEK293 tox inactive and GLP-1R inv ag inactive.
For COc1ccc(-n2c(Cc3ccccc3)nnc2SCc2ccc([N+](=O)[O-])cc2)cc1 the results were PTHR1 agonist inactive, HEK293 tox inactive, GLP-1R agonist inactive and GLP-1R inv ag inconclusive.
`C(=N\Nc1nc2ccccc2[nH]1)/c1ccccn1` gave PTHR1 agonist inactive, HEK293 tox 11µM, GLP-1R agonist inactive and GLP-1R inv ag inconclusive.
CC(C)CCn1c(SCc2cccc(F)c2)nc2ccsc2c1=O was read as PTHR1 agonist inactive, HEK293 tox inactive and GLP-1R inv ag inconclusive.
For Oc1cccc(/C=N/NC(=S)NCCN2CCOCC2)c1O the results were PTHR1 agonist inactive, HEK293 tox inactive, GLP-1R agonist inactive and GLP-1R inv ag inactive.
Screening C/C(=N\Nc1nc(N2CCCCC2)nc(N2CCOCC2)n1)c1ccccc1O returned PTHR1 agonist inactive, HEK293 tox inactive, GLP-1R agonist inactive and GLP-1R inv ag 2.51µM.
CCCn1c(SCc2nc(-c3ccc(OC)cc3OC)no2)nnc1-c1ccc(Cl)cc1 was read as PTHR1 agonist inactive, HEK293 tox inactive and GLP-1R inv ag inconclusive.
Screening Cc1ccc(NC(=O)Nc2cn(CC(C)C)c(=O)c3ccccc23)cc1N(C)C returned PTHR1 agonist inactive, HEK293 tox inactive, GLP-1R agonist inactive and GLP-1R inv ag inactive.
